This is an account of results in PubChem BioAssay.

A number with no mark means an inactive call.

This assay concerns XIP peptide (Xip251-270) binding. The assay is described as follows: small-molecule binders of XIP peptide, primary screen, biochemical, small-molecule microarray, fluorescence 635/667 nm, 0.1 µg/mL protein (AID 1182). The note with it: fluorescent protein binding, 635 nm, higher = more signal, called active from +8 up or from −8 down.
On to `N#Cc1ccc(NN2C(C(O)c3ccccc3)C=CC3C(=O)N(c4ccccc4)C(=O)C32)cc1` (stereo unspecified), for which the composite z-score is 0.283. For the compound `O=C(NCc1ccccc1)[C@]1(Cc2ccccc2)N=C(c2ccc(OCCCO)cc2)O[C@@H]1c1ccccc1`, the composite z-score is 0.0268. To `CC(C)CCC[C@@H](C)[C@H]1CC[C@@]2(C)C3=C(CC[C@]12C)[C@@]1(C)CC[C@H](OC(=O)C(C)(C)C)C(C)(C)C1CC3` (stereo partly specified) belongs 0.434.

Consider `NC(=O)NCC#Cc1ccc2c(c1)[C@]1(C(=O)N2)[C@H](c2ccc(OCCO)cc2)N2[C@H](c3ccccc3)[C@H](c3ccccc3)OC(=O)[C@H]2[C@@H]1C(=O)N1CCCCCCC1`, for which the composite z-score was 2.2.

In the case of `[N-]=[N+]=Nc1ccccc1[C@H]1OC(c2ccc(OCCCO)cc2)=N[C@@]1(Cc1ccccc1)C(=O)NCc1ccccc1`, the composite z-score is 1.39. As to `COCCOC(=O)N1C(=O)[C@@]2(c3cc(C#CCC(C(=O)OC)C(=O)OC)ccc31)[C@H](C(=O)N1CCCCCCC1)[C@H]1C(=O)O[C@H](c3ccccc3)[C@H](c3ccccc3)N1[C@@H]2c1ccc(O)cc1`, the composite z-score was 0.825. For the compound `C=CC[C@]1(C(=O)NCC(O)CO)N=C(c2ccc(OCCCO)cc2)O[C@H]1c1ccccc1N=[N+]=[N-]` (stereo partly specified), the composite z-score is 2.54. For the compound `O=C(Nc1cc(Br)ccc1C(=O)NCc1cccc(O)c1)c1ccccc1`, the composite z-score is 2.11. `CC1CC/C=C\[C@H]2OC34C=CCN(c5ccc(Cl)cc5)C(=O)[C@H]3N(C(CO)C(C)C)C(=O)[C@]4(C)C2C(=O)O1` (stereo partly specified): the composite z-score is -0.279. For the compound `CC1=C2[C@@H](CCc3ccccc3)OB(O)C[C@@H]2[C@@H]2C(=O)C=CC(=O)[C@@H]2C1`, the composite z-score was -0.387. On to `[N-]=[N+]=NCc1ccccc1C[C@]1(C(=O)NCCN2CCOCC2)COC(c2ccc(OCCCO)cc2)=N1`, for which the composite z-score is 0.0364. Consider `COc1ccc(CCNC(=O)[C@@H]2c3ccccc3C(=O)N(Cc3ccccc3)[C@H]2c2ccc(CO)cc2)cc1`, for which the composite z-score was 1.09. Regarding `C=CC[C@@]1(C(=O)NCC(O)CO)N=C(c2ccc(OCCCO)cc2)O[C@@H]1c1ccccc1` (stereo partly specified), the composite z-score was 2.6. For the compound `CO[C@H]1O[C@H](CO)[C@@H](OC(=O)Nc2cccc(F)c2)[C@H](OC(=O)Nc2ccc3c(c2)OCO3)[C@H]1OC(=O)Nc1ccc2c(c1)OCO2`, the composite z-score was 1.87. To `COc1ccc(C#Cc2ccc3c(c2)[C@]2(C(=O)N3)[C@H](c3ccc(OCCO)cc3)N3[C@H](c4ccccc4)[C@H](c4ccccc4)OC(=O)[C@H]3[C@@H]2C(=O)N2CCN(c3ncccn3)CC2)cc1` belongs -0.138.

As for `COCC(=C=CC[C@@H](O)c1ccccc1OCCO)C[C@@H](O)c1ccccn1`, the composite z-score is 0.416. For `CCCN1C(=O)[C@@]2(Cc3ccccc3)N=C(c3ccc(OCCCO)cc3)O[C@H]2c2ccccc21`, the composite z-score is 1.19. In the case of `NC(=O)NCC#Cc1ccc2c(c1)[C@]1(C(=O)N2)[C@H](c2ccc(OCCO)cc2)N2[C@H](c3ccccc3)[C@H](c3ccccc3)OC(=O)[C@H]2[C@@H]1C(=O)N1CCN(c2ncccn2)CC1`, the composite z-score was 0.0244. `C=CCC(OC(C)=O)[C@@H]1[C@@H](N(Cc2cccc3ccccc23)C(=O)c2ccc(C)cc2)c2cc(OCCCO)ccc2N1C(=O)c1ccc2ccccc2c1` (stereo partly specified): the composite z-score was 0.591. `COc1ccc([Si](C)(C)[C@@H]2[C@@H](CC(=O)N(CCO)Cc3ccccc3)O[C@]3(C(=O)N(Cc4ccc(N5CCOC5=O)cc4)c4ccccc43)[C@H]2C)cc1`: the composite z-score is 2.73.

Take `COc1ccccc1CN1C(=O)c2ccccc2[C@](Cc2ccccc2I)(C(=O)NCCN2CCOCC2)[C@@H]1c1ccc(CO)cc1`: the composite z-score was -0.0028. As to `CN(C)CCCN1C(=O)[C@@]2(Cc3ccccc31)c1ccccc1C(=O)N(Cc1ccccc1)[C@H]2c1ccc(CO)cc1`, the composite z-score is 0.0022. To `Cc1ccc(S[C@]2(C(=O)O)CC(=O)N(Cc3ccccc3C(F)(F)F)[C@@H]2c2ccc(CO)cc2)cc1` belongs -0.161.

For `CCOC(=O)C1=CC[C@@H](c2ccccc2)N(S(=O)(=O)c2ccc(C)cc2)[C@H]1C=C(C)C`, the composite z-score was 0.568. To `COCCOC(=O)N1C(=O)[C@@]2(c3cc(C#CCNC(N)=O)ccc31)[C@H](C(=O)N1CCCCCCC1)[C@H]1C(=O)O[C@H](c3ccccc3)[C@H](c3ccccc3)N1[C@@H]2c1ccc(OCCO)cc1` belongs 0.0447; to `CC(C)CNC(=O)[C@@]1(C)c2ccccc2C(=O)N(Cc2ccccc2)[C@H]1c1ccc(CO)cc1`, 1.06; to `C=CCC(OC(C)=O)[C@@H]1[C@@H](N(Cc2ccc(-c3ccccc3)cc2)C(=O)c2cccc3ccccc23)c2cc(OCCCO)ccc2N1C(=O)c1ccc2ccccc2n1` (stereo partly specified), -0.0607. For `COc1ccc([Si](C)(C)[C@@H]2[C@@H](CCO)O[C@]3(C(=O)N(Cc4ccccc4)c4ccc(N5C(=O)COc6ccccc65)cc43)[C@H]2C)cc1`, the composite z-score is -0.234. In the case of `C=C(COC)/C(=C/C[C@@H](OC(=O)c1ccncc1)c1cccc(OCCO)c1)c1cc(C(=O)OC)ccc1OC`, the composite z-score is 0.658. For `O=C1NC(=O)C2C1C=CC(C(O)c1ccc3c(c1)OCO3)N2Nc1ccc(Cl)cc1Cl` (stereo unspecified), the composite z-score is 2.16. Next, `[N-]=[N+]=NCc1ccccc1C[C@@]1(C(=O)NCCN2CCOCC2)N=C(c2ccc(OCCCO)cc2)O[C@@H]1c1ccccc1CN=[N+]=[N-]`: 0.607. To `C[N+](C)(C)CCCCCCNC(=O)[C@@H]1C[C@@H]2C(=O)NCC(=O)N2[C@@H]1c1ccc(O)cc1` belongs 0.842. Regarding `COC(=O)[C@@]1(Cc2ccccc2N=[N+]=[N-])N=C(c2ccc(OCCCO)cc2)O[C@H]1c1ccccc1`, the composite z-score was 0.37. `COCCOC(=O)N1C(=O)[C@@]2(c3cc(C#Cc4ccc(OC)cc4)ccc31)[C@H](C(=O)N1CCc3cc(OC)c(OC)cc3C1)[C@H]1C(=O)O[C@H](c3ccccc3)[C@H](c3ccccc3)N1[C@@H]2c1ccc(OCCO)cc1`: the composite z-score was -0.266. As for `O=C1O[C@H](c2ccccc2)[C@H](c2ccccc2)N2[C@H]1[C@@H](C(=O)N1CCCCCCC1)[C@]1(C(=O)Nc3ccc(C#CCCO)cc31)[C@H]2c1ccc(OCCO)cc1`, the composite z-score was 5.42.

In the case of `CCCC[C@H]1OB(O)C[C@H]2C1=C(COc1ccccc1)Cn1c(=O)n(-c3ccccc3)c(=O)n12`, the composite z-score is 1.9.
